Experimental data from PubChem BioAssay AID1159580 (chemical genetic matrix, 2015).
Screen size: about 5,500 compounds; about 2,000 (36%) were called active. Not shown: some 18% with an inconclusive outcome. The list shows a part of the results. Values without a mark were called inactive. No stated cut-off is given here; in the data, active means normalized growth mostly below about 0.91 (no sharp cut-off); inconclusive means no clear call, values can overlap the other calls; inactive means mostly above about 0.92.

Test: chemical genetic growth profiling, strain panel (AID 1159580);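 further: tested at 20 µM; growth read once vehicle control cultures reached saturation at 30 °C; 1 = growth at the plate median or of vehicle wells; lower values mean less growth of the strain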
Settings: S. cerevisiae deletion strains, growth OD
[1] = locus YAR019C, strain CDC15, active compounds read low
[2] = locus YBL105C, strain PKC1, active compounds read low
[3] = locus YBR135W, strain CKS1, active compounds read low
[4] = locus YBR136W, strain MEC1, active compounds read low
[5] = locus YBR160W, strain CDC28, active compounds read low
[6] = locus YDL017W, strain CDC7, active compounds read low
[7] = locus YDL028C, strain MPS1, active compounds read low
[8] = locus YDL101C, strain DUN1, active compounds read low
[9] = locus YDL108W, strain KIN28, active compounds read low
[10] = locus YDL132W, strain cdc53, active compounds read low
[11] = locus YDL214C, strain PRR2, active compounds read low
[12] = locus YDR052C, strain DBF4, active compounds read low
[13] = locus YDR054C, strain cdc34, active compounds read low
[14] = locus YDR226W, strain ADK1, active compounds read low
[15] = locus YDR477W, strain SNF1, active compounds read low
[16] = locus YER123W, strain YCK3, active compounds read low
[17] = locus YER133W, strain GLC7, active compounds read low
[18] = locus YFL009W, strain cdc4, active compounds read low
[19] = locus YFL029C, strain CAK1, active compounds read low
[20] = locus YFR003C, strain YPI1, active compounds read low
[21] = locus YFR019W, strain FAB1, active compounds read low
[22] = locus YFR028C, strain CDC14, active compounds read low
[23] = locus YGR040W, strain KSS1, active compounds read low
[24] = locus YGR052W, strain FMP48, active compounds read low
[25] = locus YGR092W, strain DBF2, active compounds read low
[26] = locus YHR030C, strain SLT2, active compounds read low
[27] = locus YHR079C, strain IRE1, active compounds read low
[28] = locus YHR082C, strain KSP1, active compounds read low
[29] = locus YHR205W, strain SCH9, active compounds read low
[30] = locus YIL147C, strain SLN1, active compounds read low
[31] = locus YJL095W, strain BCK1, active compounds read low
[32] = locus YJL128C, strain PBS2, active compounds read low
[33] = locus YJL157C, strain FAR1, active compounds read low
[34] = locus YJR016C, strain ILV3, active compounds read low
[35] = locus YJR066W, strain TOR1 (second series), active compounds read low
[36] = locus YJR066W, strain TOR1, active compounds read low
[37] = locus YKL048C, strain ELM1, active compounds read low
[38] = locus YKL067W, strain YNK1, active compounds read low
[39] = locus YKL101W, strain HSL1, active compounds read low
[40] = locus YKL193C, strain SDS22, active compounds read low
[41] = locus YKL203C, strain TOR2, active compounds read low
[42] = locus YLR113W, strain HOG1, active compounds read low
[43] = locus YLR133W, strain CKI1, active compounds read low
[44] = locus YLR403W, strain SFP1, active compounds read low
[45] = locus YML070W, strain DAK1, active compounds read low
[46] = locus YMR001C, strain CDC5, active compounds read low
[47] = locus YMR205C, strain PFK2 (second series), active compounds read low
[48] = locus YMR277W, strain FCP1, active compounds read low
[49] = locus YNL006W, strain LST8, active compounds read low
[50] = locus YNL020C, strain ARK1, active compounds read low
[51] = locus YNL161W, strain CBK1, active compounds read low
[52] = locus YNL183C, strain NPR1, active compounds read low
[53] = locus YNL207W, strain RIO2, active compounds read low
[54] = locus YNL222W, strain SSU72, active compounds read low
[55] = locus YNL307C, strain MCK1 (second series), active compounds read low
[56] = locus YOL078W, strain AVO1, active compounds read low
[57] = locus YOL136C, strain PFK27, active compounds read low
[58] = locus YOR061W, strain CKA2, active compounds read low
[59] = locus YOR119C, strain RIO1, active compounds read low
[60] = locus YOR231W, strain MKK1, active compounds read low
[61] = locus YOR329C, strain SCD5, active compounds read low
[62] = locus YPL031C, strain PHO85, active compounds read low
[63] = locus YPL153C, strain RAD53, active compounds read low
[64] = locus YPL204W, strain HRR25, active compounds read low
[65] = locus YPL209C, strain IPL1, active compounds read low
[66] = locus YPL256C, strain CLN2, active compounds read low
[67] = locus YPR025C, strain CCL1, active compounds read low
[68] = locus YPR106W, strain ISR1, active compounds read low
[69] = locus YPR111W, strain DBF20, active compounds read low
[70] = strain NNK1, active compounds read low
[71] = strain TSCII, active compounds read low

Structure (SMILES): N/C(CSc1ncccc1C(F)(F)F)=N/OC(=O)Nc1cccc(Cl)c1
- normalized growth [1]: 1
- normalized growth [2]: 0.995
- normalized growth [3]: 0.969
- normalized growth [4]: 0.995
- normalized growth [5]: 0.995
- normalized growth [6]: 0.996
- normalized growth [7]: 0.988
- normalized growth [8]: 0.993
- normalized growth [9]: 0.996
- normalized growth [10]: 0.98
- normalized growth [11]: 0.877
- normalized growth [12]: 1
- normalized growth [13]: 0.987
- normalized growth [14]: 0.983
- normalized growth [15]: 0.857
- normalized growth [16]: 0.724
- normalized growth [17]: 0.82
- normalized growth [18]: 0.996
- normalized growth [19]: 0.992
- normalized growth [20]: 0.995
- normalized growth [21]: 0.946
- normalized growth [22]: 0.991
- normalized growth [23]: 0.881
- normalized growth [24]: 0.793
- normalized growth [25]: 0.836
- normalized growth [26]: 0.582 (active)
- normalized growth [27]: 0.788
- normalized growth [28]: 0.946
- normalized growth [29]: 0.875
- normalized growth [30]: 0.995
- normalized growth [31]: 0.618
- normalized growth [32]: 0.967
- normalized growth [33]: 0.94
- normalized growth [34]: 0.989
- normalized growth [35]: 0.71
- normalized growth [36]: 0.841
- normalized growth [37]: 0.977
- normalized growth [38]: 0.897
- normalized growth [39]: 0.911
- normalized growth [40]: 0.987
- normalized growth [41]: 0.93
- normalized growth [42]: 0.819 (active)
- normalized growth [43]: 0.926
- normalized growth [44]: 0.904
- normalized growth [45]: 0.837
- normalized growth [46]: 0.994
- normalized growth [47]: 0.916
- normalized growth [48]: 0.988
- normalized growth [49]: 1
- normalized growth [50]: 0.919
- normalized growth [51]: 0.986
- normalized growth [52]: 0.384 (active)
- normalized growth [53]: 0.988
- normalized growth [54]: 0.997
- normalized growth [55]: 0.923
- normalized growth [56]: 0.994
- normalized growth [57]: 0.916
- normalized growth [58]: 0.931
- normalized growth [59]: 0.885
- normalized growth [60]: 0.749
- normalized growth [61]: 0.986
- normalized growth [62]: 0.836
- normalized growth [63]: 0.717
- normalized growth [64]: 0.78
- normalized growth [65]: 0.99
- normalized growth [66]: 0.845 (active)
- normalized growth [67]: 0.988
- normalized growth [68]: 0.984
- normalized growth [69]: 0.974
- normalized growth [70]: 0.99
- normalized growth [71]: 0.991

Structure (SMILES): Cc1cc(C(=O)O/N=C(/N)CSc2ncccc2C(F)(F)F)no1
- normalized growth [1]: 0.997
- normalized growth [2]: 0.993
- normalized growth [3]: 0.994
- normalized growth [4]: 0.992
- normalized growth [5]: 0.988
- normalized growth [6]: 0.995
- normalized growth [7]: 0.993
- normalized growth [8]: 1.01
- normalized growth [9]: 0.996
- normalized growth [10]: 0.99
- normalized growth [11]: 0.999
- normalized growth [12]: 0.998
- normalized growth [13]: 0.989
- normalized growth [14]: 0.991
- normalized growth [15]: 1
- normalized growth [16]: 1.01
- normalized growth [17]: 1.01
- normalized growth [18]: 0.999
- normalized growth [19]: 0.998
- normalized growth [20]: 0.993
- normalized growth [21]: 1
- normalized growth [22]: 0.994
- normalized growth [23]: 1.02
- normalized growth [24]: 0.995
- normalized growth [25]: 1.02
- normalized growth [26]: 0.957
- normalized growth [27]: 0.772
- normalized growth [28]: 1.17
- normalized growth [29]: 1
- normalized growth [30]: 0.991
- normalized growth [31]: 0.841
- normalized growth [32]: 0.983
- normalized growth [33]: 1.01
- normalized growth [34]: 0.997
- normalized growth [35]: 1
- normalized growth [36]: 1.14
- normalized growth [37]: 1.01
- normalized growth [38]: 0.993
- normalized growth [39]: 1
- normalized growth [40]: 0.989
- normalized growth [41]: 1.08
- normalized growth [42]: 0.789 (active)
- normalized growth [43]: 1.01
- normalized growth [44]: 1.02
- normalized growth [45]: 0.995
- normalized growth [46]: 0.997
- normalized growth [47]: 1.02
- normalized growth [48]: 0.994
- normalized growth [49]: 0.999
- normalized growth [50]: 1.01
- normalized growth [51]: 0.996
- normalized growth [52]: 0.933
- normalized growth [53]: 0.997
- normalized growth [54]: 0.978
- normalized growth [55]: 1.01
- normalized growth [56]: 0.998
- normalized growth [57]: 1.01
- normalized growth [58]: 1.02
- normalized growth [59]: 1.04
- normalized growth [60]: 0.792
- normalized growth [61]: 0.995
- normalized growth [62]: 1
- normalized growth [63]: 0.997
- normalized growth [64]: 1.01
- normalized growth [65]: 0.992
- normalized growth [66]: 0.824 (active)
- normalized growth [67]: 0.999
- normalized growth [68]: 0.997
- normalized growth [69]: 0.993
- normalized growth [70]: 1.01
- normalized growth [71]: 0.99

Structure (SMILES): Cc1ccc(C(=O)O/N=C(/N)CSc2ncccc2C(F)(F)F)cc1
- normalized growth [1]: 1
- normalized growth [2]: 1.01
- normalized growth [3]: 1
- normalized growth [4]: 1.01
- normalized growth [5]: 1
- normalized growth [6]: 1.01
- normalized growth [7]: 0.989
- normalized growth [8]: 1
- normalized growth [9]: 1
- normalized growth [10]: 1.01
- normalized growth [11]: 0.991
- normalized growth [12]: 1.01
- normalized growth [13]: 1.01
- normalized growth [14]: 1.02
- normalized growth [15]: 0.994
- normalized growth [16]: 0.995
- normalized growth [17]: 0.976
- normalized growth [18]: 0.994
- normalized growth [19]: 1
- normalized growth [20]: 1
- normalized growth [21]: 0.955
- normalized growth [22]: 1.01
- normalized growth [23]: 0.998
- normalized growth [24]: 1.02
- normalized growth [25]: 1
- normalized growth [26]: 0.982
- normalized growth [27]: 0.793
- normalized growth [28]: 1.19
- normalized growth [29]: 0.988
- normalized growth [30]: 1.01
- normalized growth [31]: 0.887
- normalized growth [32]: 0.988
- normalized growth [33]: 0.997
- normalized growth [34]: 1.01
- normalized growth [35]: 0.975
- normalized growth [36]: 1.16
- normalized growth [37]: 0.991
- normalized growth [38]: 0.996
- normalized growth [39]: 1
- normalized growth [40]: 1.01
- normalized growth [41]: 1.07
- normalized growth [42]: 0.828 (active)
- normalized growth [43]: 1
- normalized growth [44]: 0.976
- normalized growth [45]: 0.988
- normalized growth [46]: 1.01
- normalized growth [47]: 0.993
- normalized growth [48]: 1.01
- normalized growth [49]: 1.01
- normalized growth [50]: 1
- normalized growth [51]: 1.01
- normalized growth [52]: 0.951
- normalized growth [53]: 1.02
- normalized growth [54]: 1
- normalized growth [55]: 1.01
- normalized growth [56]: 1
- normalized growth [57]: 0.994
- normalized growth [58]: 0.982
- normalized growth [59]: 1.02
- normalized growth [60]: 0.821
- normalized growth [61]: 1.01
- normalized growth [62]: 1
- normalized growth [63]: 0.984
- normalized growth [64]: 0.994
- normalized growth [65]: 1.01
- normalized growth [66]: 0.884
- normalized growth [67]: 1
- normalized growth [68]: 1.01
- normalized growth [69]: 1
- normalized growth [70]: 1.02
- normalized growth [71]: 1.01
